Screens as filed in PubChem BioAssay.
The sample as a whole holds a higher share of hits than the screen did.
Tgondii IFNg: T. gondii growth inhibition with IFN-gamma, primary screen, cell-based; Toxoplasma gondii growth in IFN-gamma-treated host cells; hits give low values; 3.8% of 69,000 active; activity change, negative = inhibition, % (concentration not given with the values); in the data active means activity change below about -70%, passing the limit was not always enough;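 further: host cells are HeLa cells infected with Toxoplasma gondii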
* = called active by the depositor; ! = not active in a repeat.

SMILES	Tgondii IFNg
CCC(CC)C(=O)N1CCC2(CC1)Nc1ccc(Cl)cc1-n1cccc12	-3
CCc1ccc(NS(=O)(=O)c2cc3c4c(c2)CCN4C(=O)CC3)cc1	-5
O=C(NCCc1csc(-c2ccc(Cl)cc2)n1)c1ccco1	-81*
CN(C)C(=O)c1ccc2nnc3ncn(Cc4ccccc4)c3c2c1	-46
Cn1nc(C(F)(F)F)cc1-c1ccc(NC(=O)Nc2cccc(C(F)(F)F)c2)s1	-90*
CN(Cc1cccnc1)C1CCN(C(=O)c2ccccn2)C(C(=O)O)C1 (stereo not drawn)	-74*
Cc1ccc(C2=NC3(CCN(CC(=O)Nc4cccc(C)c4)CC3)NC2=O)cc1	67
COC(=O)CSC(=O)NC(=O)c1ccccc1Oc1ccc(Cl)cc1Cl	-92*
CN(C)C(=O)[C@H]1C[C@@H]2OCC[C@@H]2N(Cc2ccc3ccccc3n2)C1	-14
CCc1cnc(C)nc1-c1cc(NCc2ccncc2)nc2[nH]ccc12	-5
CC[C@H](C)[C@H](NC(=O)[C@H](Cc1ccc(O)cc1)NC(=O)[C@@H](NC(=O)[C@@H](CCCN=C(N)N)NC(=O)[C@@H](N)CC(=O)O)C(C)C)C(=O)N[C@@H](Cc1cnc[nH]1)C(=O)N1CCC[C@@H]1C(=O)N[C@H](Cc1ccccc1)C(=O)O	14
CC1CCN(CCCC(=O)c2ccc(F)cc2)CC1	12
CCN1CCC2(CN(C(=O)N(C)C)CC23CCN(Cc2ccoc2)CC3)C1=O (stereo not drawn)	-40
Cc1cc(N2CC(c3ccccn3)C2)nc(-c2ccccc2O)n1	-14
Cc1ccc(S(=O)(=O)NCCNc2nccc(C(F)(F)F)n2)cc1	37
CC1=C(CCN2CCC(CNS(C)(=O)=O)C2)C(C)(C)CCC1 (stereo not drawn)	-12
CCc1ccc(NC(=O)c2nc(Nc3ccccc3)c3ccccc3n2)cc1	-6
COc1ccc(-c2nc(C)c(CCNC(=O)C(=O)Nc3cc(C)ccc3C)s2)cc1OC	-69
Cc1ccc(C2c3[nH]c4ccccc4c3CCN2C(=O)c2ccc(Br)cc2)cc1 (stereo not drawn)	246
CCN1c2cc(C)ccc2-n2cccc2C12CCN(S(=O)(=O)Cc1ccccc1)CC2	-67
Cc1csc2c(N3CCC(O)(CO)CC3)ncnc12	2
CN1CCN(C(=O)C2(c3ccc(F)cc3)CC2)CC1=O	0
CN1CCN(C2Cc3ccccc3Sc3ccc(Cl)cc32)CC1 (stereo not drawn)	-82*
O=S(=O)(c1ccccc1)N1CCC2(CCCN2Cc2ccccc2F)C1 (stereo not drawn)	-9
CC(C)Cc1nc(CN(C)Cc2ncc[nH]2)no1	9
SMILES	Tgondii IFNg
CNC(=O)Cn1cc(NC(=O)c2ccc(CN3CCCC(C)C3)cc2)cn1 (stereo not drawn)	14
C[C@H]1O[C@@H](n2cc(F)c(=O)[nH]c2=O)[C@H](O)[C@@H]1O	-91*
C[C@@H]1CN([C@H](C)CO)C(=O)c2ccccc2-c2ccccc2CO[C@@H]1CN(C)C(=O)Nc1ccc(-c2ccccc2)cc1	-74*
C[C@H](Cn1nnc2ccccc21)NC(=O)c1cc(C(C)(C)C)nn1C	2
CCOCC12CCCOC1CCN(Cc1ccc(C)s1)C2 (stereo not drawn)	-88*
CS(=O)(=O)N[C@@H]1CCN(c2ncccn2)[C@@H]1Cc1ccccc1	4
C=CCn1ncc(CN2CCC3(CC2)CCN(C(=O)c2ccno2)CC3)c1C	-4
CC(=O)N1CCc2cc(NC(=O)Cn3ccnc3C(C)C)ccc21	-13
Cc1noc([C@H]2COC[C@@H]3CN(C(=O)Cc4ccc(F)cc4)C[C@@H]32)n1	-8
Cc1cc2c(cc1O)NC(=O)CC2c1nccs1 (stereo not drawn)	-29
O=C1NCC2(CCCN(C(=O)C3(c4ccc(F)cc4)CCOCC3)CC2)O1 (stereo not drawn)	57
O=C(NCCNc1cccnc1)c1nc2ccccc2[nH]1	7
CCOCC1CN(Cc2nccs2)Cc2cn(CC)nc21 (stereo not drawn)	-6
COCc1nc(C)c(CNC(=O)c2scc3c2CCCC3)s1	-47
Cc1nc(OCC(=O)Nc2cccc(Cl)c2C)c2ccccc2n1	-1
O=C(c1cccs1)c1cnc2ccccn2c1=O	-57
COc1ccc(C#Cc2cccc(-c3nc(C(=O)NCCCN4CCOCC4)cc4c3[C@@H](CCO)N(S(=O)C(C)(C)C)C4)c2)cc1OC (stereo partly drawn)	23
CN(Cc1ccc2nsnc2c1)C(=O)CC1COCCN1 (stereo not drawn)	10
COc1ccc(S(=O)(=O)N(C)C[C@H]2Oc3ccc(NC(=O)Nc4ccc(C(F)(F)F)cc4)cc3C(=O)N([C@H](C)CO)C[C@@H]2C)cc1	-42
CO[C@@H]1CN(C)C(=O)c2cc(NC(=O)c3ccc(Oc4ccccc4)cc3)ccc2OC[C@@H](C)NC[C@@H]1C	-115*
CCCCN(C)C(=O)c1nc2c(s1)CCCN2c1ccc(C)nn1	-44
CC(c1cccnc1)N(C)Cc1nccn1C(C)C (stereo not drawn)	2
COc1ccc([C@H]2CC=CC[C@H](C)Oc3ccccc3C(=O)N(C)[C@@H](C(C)C)C(=O)N2)c(OC)c1 (mixture of isomers)	-11
CCn1ncnc1CN1CCCC(c2n[nH]c(=O)n2-c2ccccc2)C1 (stereo not drawn)	-19
c1cncc(N2CCOC3CCN(Cc4ccc[nH]4)CCC32)c1 (stereo not drawn)	-64
O=C1CCc2cc(NS(=O)(=O)c3ccc(C(F)(F)F)cc3)ccc2N1	-37
CN(C)c1nc2c(c(=O)[nH]1)CCN(C(=O)c1scc3c1OCCO3)C2	-55
